The whole screen tested about 330,000 compounds, of which fewer than 10 were called active. Calls follow the shape of the dose curve; as a rule, active = well fitted activation curve with a large enough effect; inconclusive = small, poorly fitted or top-dose-only effect, or another doubt; inactive = no such curve, though single readings can be large or run the other way. A selection follows.
Assay: Activators of T cell receptors: qHTS campaign
Conditions: primary human leukocytes, anti-CD3, IL-2 HTRF, 48 h; series mostly up to 9.22 µM
Description: Normally activation of naive T cells requires two signals. 1. A signal through the T cell receptor (TCR) which provides antigen specificity to the response. 2. Signals through co-stimulatory molecules, which are necessary for proliferation, survival and cytokine production. In the absence of co-stimulatory signals T cells are not effectively activated, and may even be rendered anergic or unresponsive to subsequent signaling. This lack of costimulation has been shown in multiple model systems to be a major factor in the limited strength and effectiveness of anti-tumor T cell responses. The goal of this project is to identify small molecule compounds that will stimulate T cell activation in the presence of TCR signaling but in the absence of co-stimulatory signals, thereby allowing activation of naive T cells in the absence of co-stimulation. Identification of such compounds would have clear experimental and clinical applications in instances where desirable antigen-specific immune responses are not generated due to a lack of co-stimulation, for example in the generation of anti-tumor responses. In collaboration between the National Cancer Institute and NIH Chemical Genomics Center, a high-throughput amenable screen was developed to discover small molecules that co-stimulate and activate human T cell receptors. The screen will be carried out using a novel homogeneous time resolved fluorescence energy transfer (HTRF) assay to measure production of the cytokine IL-2 by activated T cells and will be tested against the NIH Molecular Libraries Small Molecule Repository (MLSMR). NIH Chemical Genomics Center [NCGC] NIH Molecular Libraries Probe Centers Network [MLPCN] MLPCN Grant: MH090820-01 Assay Submitter (PI): Richard Hodes, National Cancer Institute, NIH
Primary human leukocytes are incubated with a-CD3 beads and compounds for 48 hr. The amount of secreted IL-2 is then assayed with a HTRF IL-2 kit. The presence of IL-2 cytokine captures the detection reagents and brings the a-IL-2-K and a-IL-2-d2 into close proximity. Upon excitation with 320nm light, the europium cryptate is capable of transferring energy to acceptor molecules within close proximity, resulting in acceptor molecule emission at 665nm.

outcome, inactive:
COc1cccc(CC(=NO)c2cccc(OC)c2)c1
CC(NC(=O)c1ccccc1)C(=O)Nc1ccccc1 (stereo not drawn)
COc1cc(/C=C/CNC[C@H]2O[C@@H](n3cnc(C(N)=O)n3)[C@H](O)[C@@H]2O)ccc1O
COc1cc2c(cc1OC)C(Cc1cc(OC)c(OC)cc1[N+](=O)[O-])=NCC2
Cc1ccc(-c2csc(C(C#N)=C(O)CN3CCN(C(=O)c4ccco4)CC3)n2)cc1
CN(C)c1ccc(CSc2ccccc2)cc1
COc1cc(C(=O)CCc2ccc3c(c2)OCO3)cc(OC)c1OC
O=c1[nH]c2c(c(=O)n1-c1ccccc1)CCO2
CN(C(=O)c1cccc(NC(=O)Cc2ccc(NC(=O)C3CCCN(C(=O)C4CCCC4)C3)cc2)c1)C1CCC1 (stereo not drawn)
CC(=O)c1cccc(-c2ccc(CN3C(CC(C)C)C(=O)N(Cc4cn(CC5CCCCC5)nn4)CCS3(=O)=O)cc2)c1 (stereo not drawn)
N#CCc1c[nH]c2ccc([N+](=O)[O-])cc12
O=c1c2ccccc2ncn1CCc1ccncc1
COc1cccc2c1C(=O)c1c(O)c3c(c(O)c1C2=O)CC(O)(C(C)=NNC(=O)c1ccc(Cl)c(Cl)c1)CC3OC1CC(N)C(O)C(C)O1 (stereo not drawn)
O=c1ccn([C@@H]2O[C@H](CNS(=O)(=O)c3cc4ccccc4s3)[C@@H](O)[C@H]2O)c(=O)[nH]1
CCCCN1CC(COCc2ccccc2)OCCS1(=O)=O (stereo not drawn)
COc1ccc(OC)c(Cc2cnc3nc(N)nc(N)c3c2C)c1
CCC1([N+](=O)[O-])COC(c2ccc(C(C)C)cc2)OC1 (stereo not drawn)
CC1C(C)N(C(=O)CCl)c2ccccc2N1C(=O)CCl (stereo not drawn)
OCC(O)C1OCOC(C(O)CO)C1O (stereo not drawn)
CC1=CC(=NNS(=O)(=O)c2ccc([N+](=O)[O-])cc2)CC(C)(C)C1
C#CCOCCOCCOCCNc1nc(N2CCOCC2)nc(N2CCN(C(=O)[C@H](Cc3ccc(O)cc3)n3cc(CCO)nn3)CC2)n1
COc1ccc(Cl)cc1C=CC=Nc1ccc(S(N)(=O)=O)cc1
O=C(O)C(CCc1ccccn1)c1ccccc1 (stereo not drawn)
COc1ccc(C(=O)Nc2cccc(/C=C(/CCC(=O)O)c3nc4ccccc4s3)c2)cc1
O=[N+]([O-])c1ccc(NS(=O)(=O)c2ccccc2)c(Cl)c1
OC(COc1ccccc1)CN1CCN(c2cccc(Cl)c2)CC1 (stereo not drawn)
COc1cc2c(cc1CNC[C@H]1O[C@@H](n3cnc(C(N)=O)n3)[C@H](O)[C@@H]1O)OCO2
CCc1nnc(NC(=O)c2cc(S(=O)(=O)N3CCN(CC)CC3)ccc2Cl)s1
O=C(NNc1nc(N2CCCC2)nc(N2CCCC2)n1)c1ccccc1
Nc1ccc2[nH]c(=S)sc2c1
CCCC(O)(c1ccccc1)C(c1ccccc1)c1ccccn1 (stereo not drawn)
COc1ccc(Cl)cc1C=CC=NNC(=O)c1ccncc1
COc1cccc2oc(CCc3ccccc3)cc(=O)c12
Nc1ccc2c(c1)C(O)c1ccc(Cl)cc1-2 (stereo not drawn)
COc1ccc(CNCCCNCc2ccc(OC)c(OC)c2)cc1OC
O=S(=O)(Nc1ccc2ccccc2c1)N1CCCCC1
C[C@@H]1NS(=O)(=O)c2cc(Cl)ccc2O[C@@H]1c1ccccc1
O=[N+]([O-])c1ccc(COc2ccccc2CN2CCOCC2)cc1
Cc1nc2ccccc2c(C(=O)O)c1-c1ccccn1
O=C1NC(=O)C(CCc2ccccc2)(c2ccccc2)N1 (stereo not drawn)
O=c1oc2ccccc2c(=O)c2ccccc12
c1ccc(C(=NNc2nc3ccccc3s2)c2ccccn2)cc1
Cc1ccc(OCCNC(=O)c2cccc(S(=O)(=O)N3CCN(Cc4ccccc4)CC3)c2)cc1
O=C(NCCc1ccccc1)c1c[nH]c2ccc(F)cc2c1=O
CNN/C(N=Cc1ccc([N+](=O)[O-])s1)=N\S(=O)(=O)c1cc(C)c(Cl)cc1SCc1ccccc1
O=C1OC(Cc2ccccc2)C(c2ccccc2)C1=O (stereo not drawn)
COc1ccc(S(=O)(=O)N2CCc3ccccc32)cc1C(=O)Nc1cc(S(C)(=O)=O)ccc1Cl
CN(O)C(=S)c1ccccc1
CC(C)C[C@H]1CN([C@@H](CC(C)C)CN2CCC[C@@H]2CN2C(=O)C(=O)NC[C@@H]2Cc2ccccc2)C(=O)C(=O)N1CCc1ccccc1
COc1cc(C2c3cc4c(cc3C(O)C3COC(=O)C23)OCO4)cc(OC)c1OC (stereo not drawn)
Cc1cc(C)c(C=NNc2nc3c([nH]2)c(=O)n(C)c(=O)n3C)c(C)c1
C#CCOCCOCCOCCNc1nc(N2CCN(C(=O)Cn3cc(CCO)nn3)CC2)nc(N2CCN(C(=O)[C@H](CCCCN)n3cc(CCCC)nn3)CC2)n1
C[C@]12CCC(=O)C=C1C=CC1C2CC[C@@]2(C)C1CC[C@@]21CCC(=O)O1 (stereo partly drawn)
CC(=O)Nc1ccc(C(=O)Nc2cc(S(=O)(=O)N3CCOCC3)ccc2N2CCOCC2)cc1
C=CC(=O)Nc1ccc(Nc2ccnc(Nc3ccc(N4CCN(C)CC4)cc3)n2)cc1
Cc1ccc(C)c(S(=O)(=O)N(C)c2ccc(OC(=O)C3CCN(C(=O)c4ccc(F)cc4)CC3)cc2)c1
Cc1c(NS(=O)(=O)c2cccc(C(=O)Nc3ccc(SC(F)F)cc3)c2)c(=O)n(-c2ccccc2)n1C
C[C@@H]1ON(C)[C@H]2C[C@H]3c4cc(N5CCN(C)CC5)ccc4CCN3C(=O)[C@@H]12
Cc1onc(-c2c(F)cccc2Cl)c1C(=O)Nc1cccc(S(=O)(=O)N2CCCCC2)c1
O=C(CC1Sc2ccccc2NC1=O)NNc1ccc(Cl)c(Cl)c1 (stereo not drawn)
CCC(=O)N1CCc2cc(Br)c(S(=O)(=O)NCCN3CCCCC3CC)cc21 (stereo not drawn)
CC(C)Cn1cnc2c(SCc3ccc(Cl)cc3)nc(N)nc21
O=C1NCC(c2ccccc2)(c2ccccc2)C(=O)N1
COC[C@@H]1NS(=O)(=O)c2ccc(Br)cc2O[C@H]1c1ccccc1
CN1CCC(N(C)C(=O)c2ccc(Cl)c(S(=O)(=O)Nc3ccc(Cl)cc3)c2)CC1
Cc1cc2c(cc1C)NC1(C[C@H]3CCC(=O)N4CC[C@@H](C1)[C@@H]34)C(=NC(C)(C)CC(C)(C)C)N2 (stereo partly drawn)
CN(C(=O)c1cccc(NC(=O)Cc2ccc(NC(=O)C3CCCN(C(=O)C4CC4)C3)cc2)c1)C1CC1 (stereo not drawn)
O=C1/C(=C\c2ccc(O)cc2)CCC1CNc1ccc(Cl)cc1 (stereo not drawn)
O=C1C2C3C=CC(C3)C2C(=O)N1c1ncc([N+](=O)[O-])s1 (stereo not drawn)
NNc1cccc(C=Cc2ccccc2)cc1=O
COc1ccc(-c2nnc(-c3ccc4ccccc4c3)o2)cc1
Cc1nc(N)sc1-c1ccccc1
NC(=O)C1(Nc2ccc(-c3ccccc3)cc2)CCCC1
CCN(CC)CCCN1C(=O)C(=O)/C(=C(/O)c2c(C)nc3ccccn23)C1c1ccc(C)o1 (stereo not drawn)
O=C1OC(Oc2ccc(Br)cc2)(c2ccccc2)c2ccccc21 (stereo not drawn)
CN(C)C(=S)N=c1ssc(=S)n1Cc1ccco1
CN(C(=O)c1cccc(NC(=O)Cc2cccc(NC(=O)C3CCCN(C(=O)C4CC4)C3)c2)c1)C1CCC1 (stereo not drawn)
O=C(NNC(=O)c1ccccc1O)c1ccccc1O
O=C1CC(c2ccccc2)C(=O)N2C(=O)CC(c3ccccc3)C(=O)N12 (stereo not drawn)
Nc1ccc2c(c1)C(=Cc1cccnc1)c1ccccc1-2
CC(=O)c1ccc(NC(=O)C(C)OC(=O)c2ccc(NS(=O)(=O)c3ccc4[nH]c(=O)[nH]c4c3)cc2)cc1 (stereo not drawn)
CCOc1ccccc1NC(=S)C(=C([O-])c1ccc2c(c1)OCCO2)[n+]1ccc(CC)cc1
O=C1C(Cl)=C(Oc2ccccc2)C(=O)c2ccccc21
CSc1ncnc2c1ncn2CC(=O)C1CCC2C3CCC4=CC(=O)CCC4(C)C3CCC12C (stereo not drawn)
O=S(=O)(O)c1cc2onnc2c2ccccc12
CCOC(=O)c1ccc2[nH]c(C)c(CN3CCN(C)CC3)c(=O)c2c1
COC1=CC(=O)OC(c2ccc(OC)cc2)C1 (stereo not drawn)
CCOC(=O)c1ccccc1OC(=O)Oc1ccccc1C(=O)OCC
COc1ccc(CCN2CC(C(=O)OCC(=O)NCc3ccccc3Cl)CC2=O)cc1OC (stereo not drawn)
O=C(CNC(=O)c1cc(S(=O)(=O)N2CCOCC2)ccc1N1CCCC1)Nc1ccc(F)c(F)c1
COc1cc2[nH]c(O)c(C=O)c2cc1OC
Cc1ccc(Nc2c(O)nc[nH]c2=O)cc1C
NC(=O)C1(Nc2ccc([N+](=O)[O-])cc2)CCCC1
O=C1COc2c1ccc(O)c2O
O=C(Cc1ccc(Cl)cc1)c1ccccc1
c1ccc2c(c1)OC1OC2Oc2ccccc21
CCc1ccc(C(=O)C(C)OC(=O)CN2C(=O)NC3(CCCC3)C2=O)cc1 (stereo not drawn)
CCOC(=O)C1CCCN(C(=O)Cn2ncc3c(=O)oc4ccc(C)cc4c32)C1 (stereo not drawn)
CC(=O)OCC1(O)CC23CCC4c5ccoc5CCC4(C)C2CCC1C3 (stereo not drawn)
CC(=O)CSc1nc(CCc2ccccc2)c(C#N)c(=O)[nH]1
CCN(CC)CCCC(C)n1c2nc(=O)[nH]c(=O)c-2nc2cc(Cl)ccc21 (stereo not drawn)
c1ccc(-c2c[nH]c(-c3ccccc3)c2)cc1
O=C(NCC1(N2CCCCC2)CCCCC1)c1cccc(S(=O)(=O)Nc2ccccc2Cl)c1
